The supplement of paper PMC6555819

What follows are sequences tested on RXRa DBDmut IVT, anti-RXR (DBD mutation: RXRa K156A/R161A, NR concentration 90 nM) (assay: PBM binding z-score (relative to random genomic background probes); higher = stronger binding; sequences stand for … in GC…GCGATTGACAGCGTAGAATGAAGG).
Procedure, shortened: (§1)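 Custom Agilent 4×180K protein-binding microarrays carried double-stranded probes, each with a 34-nt variable region. These regions held direct-repeat seeds, single-nucleotide variants, half-site ablations and random human genomic background sequences. Ligand-free nuclear receptor dimers were incubated on the arrays for 1 h, antibodies against each partner (one per run) detected binding, and scanned fluorescence was regression-normalized. Binding z-scores take the random background probes as reference.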
CGAACTAGGTCAAGGACAGTTAATCTCCGCACGC gave a PBM binding z-score of 1.65. For ACTATGAGTTGACTTAGGGCAACCGATACGACGC, the PBM binding z-score was 1.49. For CGGCCTAGGTCAGGGCCAGTATAGGAGGAACGTT, the PBM binding z-score was -0.731. CGAACTAGGGCATGAGTTGATAGCAAATGCCGAT showed a PBM binding z-score of 0.394. In the case of GATACAGGGTCAAGGCCAGAGAACGCGTATTGAT, the PBM binding z-score is reported as 2.64. In the case of TCTATTAGTTGATTTGGGCAACCGAAACAGCGGA, the PBM binding z-score is reported as 1.3. GAATATAGGTAATACAAGGTGAAAGTCCGATTGT was tested, and the PBM binding z-score was 0.644. For CCTACTAGGCCAAAAAGGTCATTGATGCCGATAA, the PBM binding z-score was 1.38. CAAACTAGGTCAACGTCAAAGTCGGTTTGTGCCA was tested, and the PBM binding z-score was 1.68. CGTCCAAGGACATAGGAGGTCAGTGAAGACAGAT gave a PBM binding z-score of 0.749. CCTCCTAGGTCATGGTCAGCTAATCTACAGTATG gave a PBM binding z-score of 1.04. For TCGATTAGGTTACCAATGGGGCATTCAGCTTTCT, the PBM binding z-score was 1.2. Sequence CCTTACGGTTCACGAGGTTATAGCACGACGAGCG has a PBM binding z-score of 3.15. For CGAATTAGGTCATCCAGGACAGTGAATACATTGA, the PBM binding z-score was 2.45. Work on CCTATTAGTTGACCATAAGGGCAACCGGAGCTCG yielded a PBM binding z-score of 0.709. CGAACGAGGGCATGATTTGATAGCAAATGCCGAT was tested, and the PBM binding z-score was 1.99. For CGAACTAGGTCAGACCAGGACAGTGAAGGATGAT, the PBM binding z-score was 0.518. For CAGCCTAAGTCAGGGCCAGTATAGGAGGAACGTT, the PBM binding z-score was -0.572. Work on GCTAGTTGGTCAGTATAAGGTCACACACCGGTCG yielded a PBM binding z-score of 0.514. CAGCCTAGGTCAGCGCCAGTATAGGAGGAACGTT gave a PBM binding z-score of 0.449. ATCTCTAGGTAACTAAGTTCAGTGAATGCCGAAC showed a PBM binding z-score of 1.16. Work on ATCTCTAGGTAAAGATAGTACAGTGAATGCAAAT yielded a PBM binding z-score of -0.147. With AATACAGGATCATCGTAGGCCAGAGTACGCACAG the PBM binding z-score was 0.155. Work on CCTGCTGGGCCAAAAAGGTCATTGATGCCGATAA yielded a PBM binding z-score of 0.818. ATACCAAGGTGATCGCGAGGTCGTTGATACTAAC was tested, and the PBM binding z-score was 0.551. Sequence AGTCATAGTTCAGGACGAGGTAACGTAAAGCACG has a PBM binding z-score of 0.51. In the case of ATCGAAAGGTGGTGAGGTGAGTATACAGAAAGGC, the PBM binding z-score is reported as -0.654. With CTCGAAAGGTCGGTTGAGGAGAGTATACGGATAA the PBM binding z-score was 0.577. Sequence CCGAGTAGCTTATGGGGCATTCAGGCAACGGTGA has a PBM binding z-score of 0.0685. ATATGTAGGTTATCGGGTCGTTCAGTTTGCGCAT was tested, and the PBM binding z-score was 1.06. GATACCGGGTCAAGGCCAGAGTACGCGTATTGAT gave a PBM binding z-score of 0.478. ACTAGCAGGACAAGTTTGGGTCACTCAAACAAAG gave a PBM binding z-score of 0.164. CGTCCAATGTCAGCAGGTCAGTGAAAGCGACGTG showed a PBM binding z-score of 0.442. For CTCGAAAGGTCGTACTCAGGTGAGTATACCAAAC, the PBM binding z-score was 2.42. ACTATTAGTTGAGACGAGGGAAACCGATAGGTTG was tested, and the PBM binding z-score was 0.505. For CGTCCAAGGTCATAGGAGGTCAGTGAAGACAGAT, the PBM binding z-score was 3.93. GCATAAAGGTAATACAAGGTGAAAGTCCGATTGT showed a PBM binding z-score of 0.231. With CTCGAAAGGTCTTGCTCAGGTGAGTATACCAAAC the PBM binding z-score was 0.0538. CCTAGCAGGCCAGGGTCACACAAGCATTTCGCTT gave a PBM binding z-score of 0.238. ATCTCTAGGTAAAAGTTCAGCGAATCCCGAGGAT was tested, and the PBM binding z-score was 0.792.

These sequences were tested on RXRa homodimer (NR concentration 180 nM) in the same assay as above.
Procedure, shortened: as §1
CGAACTAGGTCAAGGACAGTTAATCTCCGCACGC showed a PBM binding z-score of 2.89. In the case of ACTATGAGTTGACTTAGGGCAACCGATACGACGC, the PBM binding z-score is reported as 0.819. CGGCCTAGGTCAGGGCCAGTATAGGAGGAACGTT was tested, and the PBM binding z-score was 1.5. CGAACTAGGGCATGAGTTGATAGCAAATGCCGAT was tested, and the PBM binding z-score was 0.388. For GATACAGGGTCAAGGCCAGAGAACGCGTATTGAT, the PBM binding z-score was 6.11. In the case of TCTATTAGTTGATTTGGGCAACCGAAACAGCGGA, the PBM binding z-score is reported as 0.406. GAATATAGGTAATACAAGGTGAAAGTCCGATTGT gave a PBM binding z-score of 0.89. CCTACTAGGCCAAAAAGGTCATTGATGCCGATAA gave a PBM binding z-score of 4.95. Sequence CAAACTAGGTCAACGTCAAAGTCGGTTTGTGCCA has a PBM binding z-score of 2.9. CGTCCAAGGACATAGGAGGTCAGTGAAGACAGAT was tested, and the PBM binding z-score was 1.64. CCTCCTAGGTCATGGTCAGCTAATCTACAGTATG was tested, and the PBM binding z-score was 2.93. TCGATTAGGTTACCAATGGGGCATTCAGCTTTCT was tested, and the PBM binding z-score was 0.573. CCTTACGGTTCACGAGGTTATAGCACGACGAGCG gave a PBM binding z-score of 4.01. In the case of CGAATTAGGTCATCCAGGACAGTGAATACATTGA, the PBM binding z-score is reported as 3.1. Sequence CCTATTAGTTGACCATAAGGGCAACCGGAGCTCG has a PBM binding z-score of 0.658. Work on CGAACGAGGGCATGATTTGATAGCAAATGCCGAT yielded a PBM binding z-score of 0.631. CGAACTAGGTCAGACCAGGACAGTGAAGGATGAT was tested, and the PBM binding z-score was 1.51. CAGCCTAAGTCAGGGCCAGTATAGGAGGAACGTT showed a PBM binding z-score of -0.223. Sequence GCTAGTTGGTCAGTATAAGGTCACACACCGGTCG has a PBM binding z-score of 3.9. With CAGCCTAGGTCAGCGCCAGTATAGGAGGAACGTT the PBM binding z-score was 1.55. ATCTCTAGGTAACTAAGTTCAGTGAATGCCGAAC showed a PBM binding z-score of 0.699. ATCTCTAGGTAAAGATAGTACAGTGAATGCAAAT gave a PBM binding z-score of 0.301. For AATACAGGATCATCGTAGGCCAGAGTACGCACAG, the PBM binding z-score was 0.54. CCTGCTGGGCCAAAAAGGTCATTGATGCCGATAA showed a PBM binding z-score of 4.91. For ATACCAAGGTGATCGCGAGGTCGTTGATACTAAC, the PBM binding z-score was 1.42. With AGTCATAGTTCAGGACGAGGTAACGTAAAGCACG the PBM binding z-score was 1.39. Sequence ATCGAAAGGTGGTGAGGTGAGTATACAGAAAGGC has a PBM binding z-score of 0.748. Work on CTCGAAAGGTCGGTTGAGGAGAGTATACGGATAA yielded a PBM binding z-score of 1.74. Sequence CCGAGTAGCTTATGGGGCATTCAGGCAACGGTGA has a PBM binding z-score of -0.245. ATATGTAGGTTATCGGGTCGTTCAGTTTGCGCAT was tested, and the PBM binding z-score was 1.57. Sequence GATACCGGGTCAAGGCCAGAGTACGCGTATTGAT has a PBM binding z-score of 4.58. ACTAGCAGGACAAGTTTGGGTCACTCAAACAAAG showed a PBM binding z-score of 0.931. Work on CGTCCAATGTCAGCAGGTCAGTGAAAGCGACGTG yielded a PBM binding z-score of 0.9. Work on CTCGAAAGGTCGTACTCAGGTGAGTATACCAAAC yielded a PBM binding z-score of 4.91. With ACTATTAGTTGAGACGAGGGAAACCGATAGGTTG the PBM binding z-score was 0.0988. With CGTCCAAGGTCATAGGAGGTCAGTGAAGACAGAT the PBM binding z-score was 6.4. GCATAAAGGTAATACAAGGTGAAAGTCCGATTGT showed a PBM binding z-score of 1.32. Work on CTCGAAAGGTCTTGCTCAGGTGAGTATACCAAAC yielded a PBM binding z-score of 0.775. CCTAGCAGGCCAGGGTCACACAAGCATTTCGCTT was tested, and the PBM binding z-score was 4.27. Work on ATCTCTAGGTAAAAGTTCAGCGAATCCCGAGGAT yielded a PBM binding z-score of 2.62.
